Experimental data as given in the supplement of paper PMC6089552.
The campaign covered roughly 3,200 compounds. About 300 (9.4%) showed activity. This excerpt belongs to a sample that is enriched for actives.

Tested on: A673/TR/shEF
Assay: cell viability (LOESS-normalised, relative to median of negative controls) (log2 ratio); higher = more viable cells (less compound effect), active = hit call of the paper (over 3 MAD below the median)
Conditions: treatment time: 72 h
Method in brief: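 Doxycycline, present or absent from 24 h before compounds, was used to induce EWS-FLI1 shRNA knockdown in A673/TR/shEF Ewing sarcoma cells at 1,500 per well in 384-well plates. Cells then received library compounds at two or more concentrations, or DMSO controls, for three days. Viability was measured by CellTiter-Glo luminescence on an Envision reader, and per-plate LOESS correction, division by the negative-control median and log2 transformation followed.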

[1] = 0.25 µM, library screen: screen1, EWS-FLI1 expression: high (no doxycycline)
[2] = 0.25 µM, library screen: screen1, EWS-FLI1 expression: low (doxycycline-induced shRNA knockdown)
[3] = 2.5 µM, library screen: screen1, EWS-FLI1 expression: high (no doxycycline)
[4] = 2.5 µM, library screen: screen1, EWS-FLI1 expression: low (doxycycline-induced shRNA knockdown)
[5] = 0.25 µM, library screen: screen2, EWS-FLI1 expression: high (no doxycycline)
[6] = 0.25 µM, library screen: screen2, EWS-FLI1 expression: low (doxycycline-induced shRNA knockdown)
[7] = 2.5 µM, library screen: screen2, EWS-FLI1 expression: high (no doxycycline)
[8] = 2.5 µM, library screen: screen2, EWS-FLI1 expression: low (doxycycline-induced shRNA knockdown)
[9] = 0.025 µM, library screen: screen2, EWS-FLI1 expression: high (no doxycycline)
[10] = 0.025 µM, library screen: screen2, EWS-FLI1 expression: low (doxycycline-induced shRNA knockdown)
[11] = 25 µM, library screen: screen2, EWS-FLI1 expression: high (no doxycycline)
[12] = 25 µM, library screen: screen2, EWS-FLI1 expression: low (doxycycline-induced shRNA knockdown)
[13] = 0.025 µM, library screen: screen1, EWS-FLI1 expression: high (no doxycycline)
[14] = 0.025 µM, library screen: screen1, EWS-FLI1 expression: low (doxycycline-induced shRNA knockdown)
[15] = 25 µM, library screen: screen1, EWS-FLI1 expression: high (no doxycycline)
[16] = 25 µM, library screen: screen1, EWS-FLI1 expression: low (doxycycline-induced shRNA knockdown)
[17] = 0.103 µM, library screen: screen3, EWS-FLI1 expression: high (no doxycycline)
[18] = 0.103 µM, library screen: screen3, EWS-FLI1 expression: low (doxycycline-induced shRNA knockdown)
[19] = 0.308 µM, library screen: screen3, EWS-FLI1 expression: high (no doxycycline)
[20] = 0.308 µM, library screen: screen3, EWS-FLI1 expression: low (doxycycline-induced shRNA knockdown)
[21] = 0.926 µM, library screen: screen3, EWS-FLI1 expression: high (no doxycycline)
[22] = 0.926 µM, library screen: screen3, EWS-FLI1 expression: low (doxycycline-induced shRNA knockdown)
[23] = 2.8 µM, library screen: screen3, EWS-FLI1 expression: high (no doxycycline)
[24] = 2.8 µM, library screen: screen3, EWS-FLI1 expression: low (doxycycline-induced shRNA knockdown)
[25] = 8.3 µM, library screen: screen3, EWS-FLI1 expression: high (no doxycycline)
[26] = 8.3 µM, library screen: screen3, EWS-FLI1 expression: low (doxycycline-induced shRNA knockdown)
[27] = 25 µM, library screen: screen3, EWS-FLI1 expression: high (no doxycycline)
[28] = 25 µM, library screen: screen3, EWS-FLI1 expression: low (doxycycline-induced shRNA knockdown)

Measured: cell viability (log2)

CN=C1CN(O)C(c2ccccc2)=c2cc(Cl)ccc2=N1
inactive: [1] 0.0853 | [2] 0.0654 | [3] 0.0997 | [4] 0.0898

CCN1C[C@]2(C)CC[C@H](OC)[C@@]34C1[C@]1(OCO[C@@]15C[C@H](OC)[C@H]1C[C@]3(O)[C@@H]5[C@H]1OC)[C@@H](OC(C)=O)[C@H]24
inactive: [1] 0.0895 | [2] 0.0208 | [3] 0.12 | [4] 0.0444

C=CCN1CC[C@]23c4c5ccc(O)c4O[C@@H]2/C(=N/N=C2\CC[C@@]4(O)C6Cc7ccc(O)c8c7[C@@]4(CCN6CC=C)[C@@H]2O8)CC[C@@]3(O)C1C5
inactive: [5] 0.27 | [6] 0.119 | [7] 0.0736 | [8] 0.0511

S=C=NCc1ccccc1
inactive: [1] 0.0421 | [2] 0.0817 | [3] 0.0546 | [4] 0.123

CCOP(=S)(OCC)Oc1ccc2c(C)c(Cl)c(=O)oc2c1
inactive: [1] -0.0154 | [2] -0.0116 | [3] 0.000589 | [4] -0.0198

COc1c2c(cc3c1OCO3)CC[N+](C)=C2
inactive: [1] 0.122 | [2] 0.157 | [3] 0.0941 | [4] 0.18

COc1ccc(C(=O)OC2CCC3(C)C4CCC5[C@]6(O)C[C@H](O)[C@@]7(O)C(CN8CC(C)CCC8[C@@]7(C)O)[C@]6(O)C[C@@]53O[C@]24O)cc1OC (stereo partly drawn)
inactive: [1] 0.0564 | [2] 0.0531 | [3] 0.0896 | [4] 0.133

S=C=Nc1cccc(C2(N3CCCCC3)CCCCC2)c1
inactive: [5] 0.168 | [6] 0.105 | [7] 0.16 | [8] 0.118

NCCCP(=O)(O)O
inactive: [5] 0.138 | [6] 0.0766 | [7] 0.114 | [8] 0.116

O=C1C=CC(=O)c2c(O)cccc21
inactive: [9] 0.123 | [10] 0.0947 | [1] 0.185 | [2] 0.0663 | [5] 0.0843 | [6] 0.00401 | [3] 0.153 | [4] 0.0956 | [7] 0.273 | [8] 0.125
active: [11] -0.0924 | [12] -0.0926

CCCCCCC(C)(C)c1ccc([C@H]2C[C@@H](O)CC[C@H]2CCCO)c(O)c1
inactive: [5] 0.0289 | [6] 0.103 | [7] 0.129 | [8] 0.122

CCc1cccc(C)c1N(C(=O)CCl)C(C)COC (stereo not drawn)
inactive: [1] 0.0561 | [2] 0.0711 | [3] 0.0898 | [4] 0.0634

CCCC(C)(COC(N)=O)COC(=O)NC(C)C (stereo not drawn)
active: [7] -0.0715
inactive: [1] 0.0415 | [2] 0.112 | [5] 0.196 | [6] 0.0672 | [3] 0.137 | [4] 0.151 | [8] 0.121

C[N+]1=Cc2cc3c(cc2CC1)OCO3
inactive: [1] 0.0752 | [2] 0.0244 | [3] 0.15 | [4] 0.0111

COc1ccc([C@H]2Oc3c(I)c(OC)cc(OC)c3C[C@@H]2O)cc1OC
inactive: [1] -0.0318 | [2] 0.027 | [3] 0.0859 | [4] 0.059

N#C/C(=C\c1ccc(O)cc1)C(=O)O
inactive: [1] 0.0465 | [2] 0.0904 | [3] 0.146 | [4] 0.0788

C[C@@H](N)Cc1cnc[nH]1
inactive: [5] 0.0946 | [6] 0.0207 | [7] 0.146 | [8] 0.00233

OC[C@H]1O[C@@H](n2cnc3cc(Cl)c(Cl)cc32)[C@H](O)[C@@H]1O
active: [3] -0.183 | [15] -0.16
inactive: [13] 0.182 | [14] -0.067 | [1] 0.227 | [2] 0.0134 | [4] 0.128 | [16] 0.0669

Cc1cc([C@@H]2CCCN2C)on1
inactive: [5] 0.0967 | [6] 0.135 | [7] 0.0205 | [8] 0.0708

CN1CC[C@]2(CCN3CCc4c(oc5ccccc45)[C@@H]3C2)N(C)C1=O
inactive: [5] 0.195 | [6] 0.0926 | [7] 0.114 | [8] 0.114

CCCCN(CC)c1c([N+](=O)[O-])cc(C(F)(F)F)cc1[N+](=O)[O-]
inactive: [1] 0.116 | [2] 0.132 | [3] 0.0478 | [4] 0.194

ClC1=C(Cl)C2(Cl)C3C(Cl)C=CC3C1(Cl)C2(Cl)Cl (stereo not drawn)
inactive: [1] 0.152 | [2] 0.0412 | [3] 0.0862 | [4] 0.0598

CC(C)N1C(=O)c2ccccc2NS1(=O)=O
inactive: [1] 0.113 | [2] 0.086 | [3] 0.0391 | [4] 0.0775

C/C=C(/C)C(=O)O[C@H]1C(C)=C2[C@H]([C@@H]1OC(=O)CCCCCCC)[C@@](C)(OC(C)=O)C[C@H](OC(=O)CCC)[C@@]1(O)[C@H]2OC(=O)[C@@]1(C)O
active: [5] -3.16 | [6] -2.76 | [7] -3.49 | [8] -2.81

CN1C(=O)CN=C(c2ccccc2)c2cc(Cl)ccc21
inactive: [1] 0.0871 | [2] 0.0866 | [3] 0.123 | [4] 0.0545

C[C@]12CC[C@H]3[C@@H](CCC4=CC(=O)CC[C@@]43C)[C@@H]1CC[C@@H]2O
inactive: [1] 0.0751 | [2] -0.0159 | [3] 0.0937 | [4] -0.0498

O=c1cccc2n1CC1CC2CN2CCCCC12 (stereo not drawn)
inactive: [1] 0.16 | [2] 0.0123 | [3] 0.153 | [4] 0.0958

NCCc1cc(O)c(O)cc1O
inactive: [1] 0.0637 | [2] 0.155 | [3] 0.144 | [4] 0.129

CC(=O)OCC1=C(C(=O)O)N2C(=O)[C@@H](NC(=O)CCC[C@@H](N)C(=O)O)[C@H]2SC1
inactive: [5] 0.263 | [6] 0.114 | [7] 0.155 | [8] 0.174

CC[C@@]1(O)C(=O)OCc2c1cc1n(c2=O)Cc2cc3ccccc3nc2-1
inactive: [9] -0.0654 | [10] 0.049 | [18] -0.0714
active: [17] -1.01 | [1] -2.18 | [2] -0.586 | [5] -2.99 | [6] -0.42 | [19] -2.37 | [20] -0.543 | [21] -3.61 | [22] -0.88 | [3] -1.57 | [4] -0.388 | [7] -3.53 | [8] -0.945 | [23] -4.24 | [24] -1.16 | [25] -4.26 | [26] -1.3 | [11] -4.09 | [12] -1.25 | [27] -4.26 | [28] -2.33

C[C@]12CCC(=O)C=C1C=CC1C2CC[C@@]2(C)C1CC[C@@]2(O)CCC(=O)O (stereo partly drawn)
inactive: [1] 0.0813 | [2] -0.0168 | [3] 0.15 | [4] -0.00183

N[C@@H](Cc1ccc(N(CCCl)CCCl)cc1)C(=O)O
inactive: [1] 0.0874 | [2] 0.0161 | [5] 0.175 | [6] 0.17 | [3] 0.00755 | [4] 0.0488 | [7] 0.22 | [8] 0.172

O=C(O)CCCc1ccc(N(CCCl)CCCl)cc1
active: [11] -0.0762
inactive: [9] 0.0942 | [10] 0.0711 | [1] 0.0971 | [2] 0.0808 | [5] 0.12 | [6] 0.0418 | [3] 0.142 | [4] 0.131 | [7] 0.101 | [8] 0.11 | [12] 0.0238

Cn1c(CCCC(=O)O)nc2cc(N(CCCl)CCCl)ccc21
inactive: [17] 0.058 | [18] 0.0297 | [19] -0.00941 | [20] 0.026 | [21] -0.00645 | [22] 0.00947 | [23] -0.0453 | [24] -0.00369 | [25] 0.00708 | [26] 0.0974 | [27] -0.0533 | [28] 0.0463

CC(=O)CC1CCCCN1 (stereo not drawn)
inactive: [1] 0.0906 | [2] -0.00634 | [3] 0.0756 | [4] -0.083

CC(=O)O[C@@H]1CC2C(C)(C)[C@H](O)C=C[C@]2(C)C2CC[C@]3(C)C(=CC(=O)O[C@H]3c3ccoc3)[C@@]21C (stereo partly drawn)
inactive: [1] 0.113 | [2] 0.0781 | [3] 0.222 | [4] 0.195

CCc1cccc(CC)c1N(COC)C(=O)CCl
inactive: [1] 0.0413 | [2] -0.00378 | [3] 0.0617 | [4] 0.0338

CC(C)C(C(=O)OC(C#N)c1cccc(Oc2ccccc2)c1)c1ccc(Cl)cc1 (stereo not drawn)
inactive: [13] 0.0912 | [14] 0.0926 | [1] 0.0365 | [2] 0.00166 | [3] 0.0694 | [4] 0.0411 | [15] 0.0435 | [16] 0.0476

CC1(C)[C@H](C(=O)O[C@H](C#N)c2cccc(Oc3ccccc3)c2)[C@@H]1C=C(Br)Br
inactive: [13] 0.0513 | [14] -0.0407 | [1] 0.047 | [2] 0.086 | [3] 0.112 | [4] 0.12 | [15] -0.0163 | [16] 0.0977

CC1(C)C(C=C(Cl)Cl)C1C(=O)OC(C#N)c1cccc(Oc2ccccc2)c1 (stereo not drawn)
inactive: [13] 0.0827 | [14] 0.0478 | [1] 0.102 | [2] -0.0402 | [3] 0.0354 | [4] -0.0899
active: [15] -0.287 | [16] -0.665
